# Screening data from PubChem BioAssay.
# Eya2 inh: Eya2 (human) phosphatase inhibition; recombinant Eya2, OMFP fluorescence dephosphorylation (OMFP is methylfluorescein phosphate); AID 488837; O00167; Potency, µM (titrated, usually from 76.9 µM), for inactives: at the highest dose activity, negative = inhibition, actives largely listed as inhibitors; hit rate 0.006% among 330,000; active = well fitted curve in the direction sought with a large enough effect; inconclusive = small, poorly fitted or top-dose-only effect, or another doubt; inactive = no such curve, though single readings can be large; an effect the other way counts as inactive or inconclusive; also: potency is read from the fitted curve at half-maximal effect; % is scaled to controls: 0 for no effect and ±100 for the full control effect
#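 Eya2 (0.2 uM) preincubated 10 min at ambient with compound, then OMFP substrate added at 50 uM; 10 min reaction in 50 mM HEPES pH 7.5, 50 mM NaCl, 5 uM MgCl2, 0.05% BSA, 1 mM DTT. Fluorescence read at Ex 485/Em 525 nm.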
# GRP78 ERSR act: ER stress response induction in glioma; hit rate 0.02% among 420,000; Potency, µM, for inactives: at the top dose activation, actives largely listed as activators; U87-MG GRP78 promoter luciferase reporter, 16 h; active = well fitted curve in the direction sought with a large enough effect; inconclusive = small, poorly fitted or top-dose-only effect, or another doubt; inactive = no such curve, though single readings can be large; an effect the other way counts as inactive or inconclusive; also: potency is read from the fitted curve at half-maximal effect; series mostly up to about 76 µM; % of control where 0% means no effect; nearly all actives have a fitted effect of over 35% in size
#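 ERSR induction read as luciferase luminescence (Bright-Glo, 10 min at room temperature) in stably transfected human U87-MG glioma cells exposed to compounds for 16 h, using GRP78 as sensor.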
# Six1-Eya2 inh: Six1/Eya2 interaction inhibition; activity change, % (test concentration not listed); hit rate 0.56% among 360,000; AlphaScreen GST-Six1/His-Eya2 binding, biochemical; stronger effect = lower value; AID 651725; Q15475+O00167; also: % is scaled to controls: 0 for no effect and ±100 for the full control effect
# Target sequence (O00167 whole entry, looked up): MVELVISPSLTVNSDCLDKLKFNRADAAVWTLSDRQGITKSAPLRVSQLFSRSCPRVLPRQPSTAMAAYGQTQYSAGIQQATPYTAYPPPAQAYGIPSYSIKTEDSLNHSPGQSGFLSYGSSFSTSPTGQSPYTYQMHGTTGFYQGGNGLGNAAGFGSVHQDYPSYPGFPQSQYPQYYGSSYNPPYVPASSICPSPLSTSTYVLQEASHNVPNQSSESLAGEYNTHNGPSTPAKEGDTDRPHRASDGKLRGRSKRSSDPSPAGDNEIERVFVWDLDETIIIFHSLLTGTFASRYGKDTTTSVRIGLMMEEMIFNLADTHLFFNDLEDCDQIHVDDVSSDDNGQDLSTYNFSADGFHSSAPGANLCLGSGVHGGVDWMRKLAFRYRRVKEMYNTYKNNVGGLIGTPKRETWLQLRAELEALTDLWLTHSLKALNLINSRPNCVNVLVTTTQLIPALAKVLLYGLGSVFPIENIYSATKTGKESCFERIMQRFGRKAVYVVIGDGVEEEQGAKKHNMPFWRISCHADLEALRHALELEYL
# Target sequence (Q15475 whole entry, looked up): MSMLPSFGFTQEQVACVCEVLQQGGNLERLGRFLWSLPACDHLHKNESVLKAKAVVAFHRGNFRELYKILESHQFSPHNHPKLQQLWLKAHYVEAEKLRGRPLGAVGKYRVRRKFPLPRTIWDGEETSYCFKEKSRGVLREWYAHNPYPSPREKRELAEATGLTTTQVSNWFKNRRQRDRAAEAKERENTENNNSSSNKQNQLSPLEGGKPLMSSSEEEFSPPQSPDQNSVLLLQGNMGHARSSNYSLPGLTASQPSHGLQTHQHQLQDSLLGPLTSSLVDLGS
#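 AlphaScreen luminescence read after one hour at 37 °C in darkness. Pin-transferred compounds met GST-Six1 and His-Eya2 protein (5X stock 250 nM/500 nM) plus glutathione donor and Ni-chelate acceptor beads (5X, 50 ug/mL).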
# CtBP-E1A inh: CtBP/E1A binding inhibition; AlphaScreen GST-E1A/His-CtBP binding, 1536-well; stronger effect = lower value; activity change, % (no concentration beside the values); hit rate 0.49% among 340,000; AID 651724; also: % is scaled to controls: 0 for no effect and ±100 for the full control effect
#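 Steps: dispense buffer (Tris pH 8.0, NaCl 300 mM, TCEP 1 mM, BSA, Tween 20); add 5X protein mix (GST-E1A, His-CtBP, 125 nM each); pin 23 nL compound; 2 h at 37 °C, dark; add 5X beads (50 ug/mL); 1 h; read.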
# Starred values were filed as active, the others as inactive; u = inconclusive; x = no result given. Rows were chosen to be rich in hits. Some 0.58% of all compounds tested hit in one or more screens of this group. Rule as the data show it, unless noted: active = activity change below about -65%; inconclusive = mostly about -30% to -63%; inactive = weaker than that.
SMILES,Eya2 inh,GRP78 ERSR act,Six1-Eya2 inh,CtBP-E1A inh
O=C(N/N=C\c1ccccc1O)c1ccccc1O,x,-6%,x,x
O=[N+]([O-])c1ccc(O)c(/C=N/Nc2nc3ccccc3[nH]2)c1,-3%,-2%,-92*,-97*
COCCC(=O)NCC1Cc2cc(Cl)cc(-c3ccc4[nH]ccc4c3)c2O1 (centres undefined),x,3%,x,x
CC(CCc1ccc(O)cc1)N1CCOc2c(O)cc(-c3nc4ccccc4s3)cc2C1 (centres undefined),x,-1%,x,x
COc1cc2c(cc1OC)-c1cc(NC3CCCCCCC3)nc(=O)n1CC2,-6%,-2%,-80*,-85*
Cc1cc(=O)[nH]c(N/N=C/c2ccccc2Cl)n1,5%,7%,-2,x
Oc1ccc(CN2CCN(c3ccccc3)CC2)c2cccnc12,-20%,3%,-74*,-75*
OCc1ccc(O)c2ncccc12,-12%,-4%,-88*,-92*
CCc1c(C)sc(NC(=O)CC#N)c1C#N,4%,-1%,u,-67*
O=[N+]([O-])c1ccc(C[n+]2cccc3ccc4cccnc4c32)cc1,3%,-4%,-90*,-89*
COC(=O)/C(C#N)=C/c1ccc(OC(=O)c2ccccn2)cc1,1%,4%,u,u
O=C(O)c1cc(O)ccc1N=Nc1ccccc1,u,28µM*,-1,x
CC(C)CC(=O)NC(c1cccs1)c1ccc2cccnc2c1O (centres undefined),-2%,0%,-81*,-88*
Cc1ccc(Nc2nc(-c3c(C)nc4ccccn34)cs2)cc1,12%,-6%,-16,-17
CC(=O)NC(c1ccc2ccccc2c1)c1ccc2cccnc2c1O (centres undefined),10%,-7%,-89*,-66*
CC(C)NC(=S)N/N=C/c1cc(Br)ccc1O,-12%,-5%,-82*,-89*
COc1cc(=O)n2c(c1C(=O)NC(C)c1ccco1)CCN(Cc1cc(C)ccc1C)CC2 (centres undefined),x,-3%,x,x
Cc1ccc(NC2=C(NC(=O)c3ccccc3)C(=O)c3ccccc3C2=O)cc1Cl,-10%,3%,-66*,0
Oc1ccccc1/C=N/NC(=S)NC1CC2CCC1C2 (centres undefined),2%,-1%,-85*,-84*
Cc1ccc(N2NC(=O)/C(=C/c3ccc(-c4ccc(Cl)c(C(=O)O)c4)o3)C2=O)cc1C,-1%,-2%,6,4
O=C(CN1CCOc2ccccc21)NCc1ccco1,23%,0%,-2,-2
O=C(/C=C/c1ccc([N+](=O)[O-])cc1)OCC(=O)N1CCCCCC1,-5%,-1%,-10,-72*
NC(CCc1ccccc1)c1csc(Nc2ccccn2)n1 (centres undefined),x,-6%,-73*,-83*
CCOC(=O)C(Sc1nnc2c3ccccc3n(CC)c2n1)C(=O)OCC,10%,-2%,u,-72*
Cn1ccc(C(=O)Nc2sc3c(c2C(N)=O)CCCCC3)n1,-1%,-8%,-23,-1
SMILES,Eya2 inh,GRP78 ERSR act,Six1-Eya2 inh,CtBP-E1A inh
COCCCNc1nc(=S)[nH]c2cc(OC)c(OC)cc12,-6%,-5%,-90*,-95*
COc1ccccc1CNc1nc(=S)[nH]c2cc(OC)c(OC)cc12,13%,-8%,-81*,-85*
CCOC(=O)COc1cc(Br)c(/C=N/Nc2ccccc2)cc1OC,-15%,35µM*,-3,-1
COc1ccc2c(c1)OC(C)CN(CCNC(=O)c1cccc(N3CCNC3=O)c1)C2 (centres undefined),x,-2%,x,x
COc1ccccc1NC(=O)c1cc2c(CO)cnc(C)c2oc1=Nc1cc(OC)c(OC)c(OC)c1,26%,0%,3,0
COC(=O)C1CCN(Cc2ccc3c(c2)CN(C(=O)c2cc(-c4ccc(C)o4)[nH]n2)CCO3)CC1,x,-4%,x,x
Nc1cc2[nH]c(=O)c3ccccc3c2cc1[N+](=O)[O-],x,-2%,-72*,-72*
CC(=O)Nc1ccc(NC(=O)CSc2nnc(-c3ccco3)o2)cc1,-1%,-7%,-1,3
CCN1C(=O)/C(=C2/C=Cc3ccccc3N2CC)SC1=S,-20%,1%,-84*,x
O=C(CSc1nnc(-c2ccccn2)o1)Nc1ccccc1,9%,1%,-22,-21
Cc1cc(=O)[nH]c(N/N=C/c2ccc([N+](=O)[O-])cc2)n1,-6%,x,x,x
CC(C)Cc1nc2cc(NS(=O)(=O)N(C)C)cc(C(=O)N3CCc4sccc4C3)c2n1C,x,8%,x,x
Cc1ccccc1NC1=C/C(=N\S(=O)(=O)c2ccc(C(=O)O)cc2)c2ccccc2C1=O,-1%,-14%,-23,u
COCCNC(=S)N/N=C(\C)c1ccccc1O,3%,2%,-69*,u
Cc1ccc(C(=O)N(Cc2cc3cc4c(cc3nc2N2CCOCC2)CCC4)CC2CCCO2)s1 (centres undefined),x,0%,x,x
CC(C)Oc1ccccc1/C=N/Nc1ccccc1[N+](=O)[O-],-13%,3%,-72*,-76*
O=C(NC(=S)NNC(=O)c1ccc(Cl)cc1Cl)c1cccnc1,2%,1%,0,-10
Cc1cc2nc(N3CCCN(Cc4cccn4-c4ncccn4)CC3)nc(C)c2cc1C,x,-3%,x,x
O=S(=O)(c1ccc(NC(=S)NN=Cc2ccccc2O)cc1)N1CCCCC1,x,1%,-86*,-89*
COc1ccc(CCN(C)C(=O)c2cnn(-c3nccc(-c4ccc(C)o4)n3)c2C)cc1OC,x,-4%,x,x
Cc1cc(/C=N/NC(=O)C(=O)NCc2ccccn2)c(C)n1-c1cccc(Br)c1,-15%,-1%,-14,-12
COc1cc(C(=O)Oc2c(CN3CCOCC3)cc(Cl)c3cccnc23)cc(OC)c1OC,-3%,-1%,-92*,-92*
CCc1nc(CN2CCOc3ccc(C(O)C4CCCCC4)cc3C2)c(C)[nH]1 (centres undefined),x,-4%,x,x
Cc1c(C(=O)N2CC3CCC2C3)sc2ncnc(NCCc3c[nH]c4ccccc34)c12 (centres undefined),x,-2%,x,x
Cc1ncc2c(c1CNS(=O)(=O)N(C)C)CCN(C(=O)c1c(F)cccc1F)C2,x,-6%,x,x
CCOc1ccc(Nc2cc3n(c(=O)n2)CCc2cc(OC)c(OC)cc2-3)cc1,8%,-1%,-84*,-5
COc1cc2[nH]c(=S)nc(NCc3cccs3)c2cc1OC,2%,-3%,-84*,-90*
Cc1ccccc1Nc1c(-c2ccccn2)nc2ccccn12,-11%,-6%,-91*,x
CC(NC(=O)c1cc(F)ccc1F)c1nnc2n1CCN(Cc1ccc(-c3ccccc3)cc1)CC2 (centres undefined),x,-5%,x,x
COc1cc2c(cc1OC)-c1cc(NC3CC3)nc(=O)n1CC2,-6%,1%,u,u
